High-throughput results (PubChem BioAssay)
Compounds with a hit are over-represented: about 3.8% of the library has one in this group of screens.
ADAM10 inh: inhibitors of human ADAM10 | O14672 | recombinant ADAM10, EDANS/DABCYL FRET peptide cleavage, 3 h | inhibition, % at 7 µM | actives 0.62% (n = 370,000) | AID 720582;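 active = inhibition above a per-campaign cutoff equal to the mean of compounds falling between control-based bounds plus 3 SD, cut at about 20% in these data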;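 note: 0% = DMSO wells while the 100% control is not disclosed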
ADAM17 inh: ADAM17 inhibition, QFRET primary screen. P78536. recombinant ADAM17, EDANS/DABCYL FRET peptide cleavage. inhibition, % at 6.95 µM. actives 0.83% (n = 370,000);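 active = inhibition above the mean of compounds lying between control limits plus 3 SD, set per campaign, cut at about 8.5% in these data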;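 note: 0% = DMSO-only wells as the low control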
FGF22 binding: shifts melting point of recombinant human FGF22 | Q9HCT0 | recombinant FGF22 thermal shift, SYPRO orange fluorescence; percent of sucrose octasulfate shift, DMSO zero | activity (Tm shift, normalised), % at 9.99 µM | actives 1.5% (n = 340,000);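 active = mean Tm shift, scaled 0 neutral to 100 positive control, at about 1.3% or above, every replicate too, limit read from the data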
Target sequence (Q9HCT0 whole entry, looked up): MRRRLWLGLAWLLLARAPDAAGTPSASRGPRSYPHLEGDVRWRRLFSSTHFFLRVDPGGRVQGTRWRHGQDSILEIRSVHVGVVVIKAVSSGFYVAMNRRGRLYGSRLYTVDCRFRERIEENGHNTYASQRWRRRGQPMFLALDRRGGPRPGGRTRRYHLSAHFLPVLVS
proKLK7 act: proKLK7 (human) activation, primary screen; P49862; activation, % at 7 µM; actives 0.9% (n = 370,000); AID 652039; purified proKLK7, EDANS-DABCYL substrate fluorescence; 100% is mature enzyme control, 0% vehicle;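 active = activation above the mean of all tested compounds plus 3 SD, computed per campaign excluding outliers beyond control limits, cut at about 13% in these data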
Target sequence (P49862 whole entry, looked up): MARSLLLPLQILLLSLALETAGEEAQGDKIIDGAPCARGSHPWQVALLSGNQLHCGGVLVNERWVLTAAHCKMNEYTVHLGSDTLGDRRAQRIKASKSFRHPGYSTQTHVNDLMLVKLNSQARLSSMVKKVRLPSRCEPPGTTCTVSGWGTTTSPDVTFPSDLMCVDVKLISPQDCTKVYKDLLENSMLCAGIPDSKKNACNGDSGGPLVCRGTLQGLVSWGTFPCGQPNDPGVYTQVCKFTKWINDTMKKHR
rRNA inh HTS: inhibits bacterial ribosomal RNA function over humanized ribosomes. E. coli WT GFP vs humanized-ribosome RFP mutants, fluorescence, 24 h; hits give low values; DMSO median 0, no signal -100. AID 720706. GFP signal change (wild-type ribosome), % (concentration not given with the values). actives 1.6% (n = 350,000);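 active = significant combined selectivity score with lowered wild-type GFP, culture density cut under 30%, mutant RFP and density less affected; inactive = any of these conditions unmet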
An asterisk follows results filed as active; i = inactive; . = not tested or not shown.

SMILES | ADAM10 inh | ADAM17 inh | FGF22 binding | proKLK7 act | rRNA inh HTS
CCOC(=O)CN(C(=O)CSc1nnc(CNc2ccc(C)cc2C)o1)c1ccccc1 | 4 | 0 | . | 0 | -23*
CC1(C(=O)NS(=O)(=O)c2cccc(F)c2)CCN1C(=O)C1(c2ccc(Cl)cc2)CCC1 (stereo unspecified) | -12 | -7 | 0 | 1 | -16*
Cc1cc(C(=O)N/N=C/c2ccc(-c3cccc([N+](=O)[O-])c3)o2)n[nH]1 | -3 | -1 | 0 | 0 | 8
O=S(=O)(c1cccc(F)c1)N1CC[C@H]2[C@H](CO)Nc3ccc(C#Cc4cccc(F)c4)cc3[C@H]21 | . | . | . | . | -4
CNC[C@@H]1Oc2ccc(N)cc2C(=O)N(C)C[C@@H]1C | . | . | . | . | 3
CN(C)c1ccc(NC(=O)CSc2nc3ccccc3c(=O)n2C2CCCCC2)cc1 | 12 | 12* | . | 0 | .
O=C(COc1cccc(F)c1)NNC(=O)c1cccc(-n2cccc2)c1 | -5 | 0 | 0 | 0 | 9
O=C(Nc1ccccc1)ON=C1c2ccccc2-c2ccccc21 | 1 | 0 | 0 | 0 | -35*
CCN(CC)c1ccc2cc(NC(=O)CCC(=O)O)c(=O)oc2c1 | i | i | . | 78* | .
COc1ccc(S(=O)(=O)Oc2cccc(/C=N/N=C3/NC(=O)C(CC(=O)O)S3)c2)cc1 (stereo unspecified) | -7 | -3 | 2.6* | -1 | -6
C[C@@H]1CN([C@H](C)CO)S(=O)(=O)c2ccc(-c3ccc(F)cc3)cc2O[C@H]1CN(C)C(=O)Nc1ccccc1F | . | . | 0 | . | -5
C[C@H]1CN([C@@H](C)CO)C(=O)c2cccc(NS(=O)(=O)c3cn(C)cn3)c2O[C@H]1CN(C)Cc1ccncc1 | . | . | 0 | . | 1
O=C1/C(=C/c2ccccn2)SC(=S)N1CCc1ccccc1 | -3 | -3 | 1.6* | 0 | 3
CC12C=CC3(O1)C(C(=O)N1CCCOC13)C2C(=O)O (stereo unspecified) | -1 | 0 | 43* | 0 | 19
Cc1cccc(N2CCc3c2nc2ccc(Br)cc2c3N)c1 | -67 | -26 | 0 | -1 | -49*
O=C(N/N=C/c1ccccc1C(=O)O)c1cccc(S(=O)(=O)Nc2cc(Cl)ccc2Cl)c1 | 11 | -2 | 0 | 1 | -19*
O=C(CC1CC1)N1CC[C@H]2[C@H](CO)Nc3ccc(-c4ccccc4)cc3[C@H]21 | . | . | 0 | . | -7
Cc1nn(-c2ccccn2)c2c1C(=O)CC(C)(C)C2N=[N+]=[N-] (stereo unspecified) | -2 | -1 | 43* | 0 | -21
CO[C@@H]1CN(C)C(=O)c2cc(NC(=O)C3CC3)ccc2OC[C@H](C)N(C(C)=O)C[C@H]1C | . | . | 0 | . | 0
C[C@@H]1CN([C@H](C)CO)C(=O)c2cc(Br)cnc2O[C@H]1CN(C)Cc1ccncc1 | . | . | 0 | . | 2
CCCCCCCC[n+]1cccc(C(=O)N(CC)CC)c1 | -4 | -2 | 43* | 0 | .
COc1ccc(CNc2ncnc3cc(OC)c(OC)cc23)cc1OC | 2 | 3 | 0 | -1 | -17*
COc1ccc(CCNC(=O)CN(c2cc([N+](=O)[O-])ccc2OC)S(C)(=O)=O)cc1OC | -2 | 0 | 43* | 0 | 9
Cc1nn(-c2ccccc2)c(C)c1-c1cc(C(=O)N/N=C/c2ccc(O)cc2)[nH]n1 | 7 | -1 | 0 | -1 | -24*
Cc1ccc(S(=O)(=O)NNC(=O)Nc2ccc([N+](=O)[O-])cc2)c(C)c1 | 6 | 2 | 0 | -1 | -23*
SMILES | ADAM10 inh | ADAM17 inh | FGF22 binding | proKLK7 act | rRNA inh HTS
CCS(=O)(=O)N1CC2(C1)[C@@H](c1ccccc1)[C@@H](CO)N2C(=O)C1CCCC1 | . | . | . | . | 1
O=C(COC(=O)CCC(=O)c1ccc(F)cc1)Nc1ccccc1 | 0 | -1 | 0 | 0 | -9
CCNC(=O)C[C@@H]1CC[C@@H]2[C@@H](COc3ccc(NC(=O)c4cccc(OC)c4)cc3C(=O)N2C)O1 | . | . | 0 | . | 1
C[C@@H]1CN([C@@H](C)CO)C(=O)c2cc(C#Cc3ccccc3F)cnc2O[C@@H]1CN(C)C(=O)C1CCC1 | . | . | 0 | . | 1
O=C(C[C@@H]1CC[C@@H]2[C@H](COC[C@H](O)CN2S(=O)(=O)c2cccc(Cl)c2)O1)NC1Cc2ccccc2C1 | . | . | 0 | . | -6
CCN(Cc1ccccc1)S(=O)(=O)c1cc(C(=O)c2c(N)n(C)c(=O)n(C)c2=O)ccc1OC | -2 | 0 | 0 | 0 | -37*
COc1cc(C(=O)Nc2ccc3c(c2)C(=O)c2ccccc2C3=O)cc(OC)c1OC | 2 | 1 | . | 0 | .
O=C(NC1=NCCS1)c1ccc(Cl)c(S(=O)(=O)N2CCCCC2)c1 | 0 | -4 | . | -1 | .
CCCC(=O)Nc1ccc2c(c1)C(=O)N(C)C[C@H](OC)[C@H](C)CN(C(=O)c1cnccn1)[C@H](C)CO2 | . | . | 0 | . | 2
CCCOC(=O)c1cccc(NC(=O)COc2ccc([N+](=O)[O-])cc2)c1 | 7 | 0 | 0 | 0 | -21*
CCOC(=O)c1cc2c(=O)n3ccccc3nc2n(Cc2ccco2)c1=NC(=O)c1ccc(OC)cc1OC | i | i | 1 | 17* | 3
S=C(c1ccc(-c2ccc(Br)cc2)o1)N1CCOCC1 | 5 | 0 | 0 | 0 | -30*
CC(=O)N1C[C@@H]2C(c3ccc(Br)cc3)[C@H](C1)N2C(C)=O (stereo partly specified) | . | . | . | . | 2
Cn1nc(-c2ccccc2)c(N2CCCCC2)cc1=O | -3 | -2 | 0 | 1 | -42*
COc1ccc(C#Cc2cccc(-c3nc(C(=O)N4CCN(Cc5ccccc5)CC4)cc4c3[C@H](CCO)N(S(=O)C(C)(C)C)C4)c2)cc1OC (stereo partly specified) | . | . | . | . | -5
O=C(Cc1ccccn1)N[C@H]1C=C[C@@H](CC(=O)N2CCCCC2)O[C@H]1CO | . | . | 0 | . | 2
O=C(O)c1cc([N+](=O)[O-])ccc1NCCO | -1 | -2 | . | 0 | .
Cc1ccc(CN2C(=O)c3ccccc3Sc3ccc(C(=O)NCCN4CCOCC4)cc32)cc1 | 10 | 4 | 0 | 0 | -14
CC1(C(=O)NS(=O)(=O)c2ccc3c(c2)CCO3)CCN1C(=O)c1ccccc1CCc1ccccc1 (stereo unspecified) | 2 | -2 | 0 | 0 | -20*
CCCc1cc(C(=O)OC)c(NC(=O)CCCC(=O)O)s1 | -1 | -4 | 44* | 0 | 6
Cc1ccc(NC(=O)c2nc[nH]c2C(=O)N(C)CCO)cc1 | -15 | -5 | 0 | 0 | 18
CCCC1=[N+](CC(C)=O)CCn2c(C)ccc21 | -128 | -39 | 43* | 2 | 21
CCCc1cc(C(=O)Nc2cccc3ccccc23)n(C)n1 | 2 | 3 | 0 | 0 | -30*
Cc1ccccc1NS(=O)(=O)c1cc(C(=O)NCc2ccco2)ccc1C | 13 | 6 | . | 0 | .
